{
  "source": "paper PMC4336329",
  "about": "(PLoS ONE, 2015)",
  "note": "In all, about 310,000 compounds went through this assay and about 14,000 (4.5%) showed an effect of 50% or more. Effects have a minus sign here. Many of the other results were omitted from the sample, so strong results are more common in it than they were.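 Further: peak tail current of the secondary pulse compared with the same well before compound.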",
  "data": [
    {"molecular_target": "human ether-à-go-go-related gene (hERG) potassium channel (human, UniProt Q12809)", "sequence (Q12809 whole entry, looked up)": "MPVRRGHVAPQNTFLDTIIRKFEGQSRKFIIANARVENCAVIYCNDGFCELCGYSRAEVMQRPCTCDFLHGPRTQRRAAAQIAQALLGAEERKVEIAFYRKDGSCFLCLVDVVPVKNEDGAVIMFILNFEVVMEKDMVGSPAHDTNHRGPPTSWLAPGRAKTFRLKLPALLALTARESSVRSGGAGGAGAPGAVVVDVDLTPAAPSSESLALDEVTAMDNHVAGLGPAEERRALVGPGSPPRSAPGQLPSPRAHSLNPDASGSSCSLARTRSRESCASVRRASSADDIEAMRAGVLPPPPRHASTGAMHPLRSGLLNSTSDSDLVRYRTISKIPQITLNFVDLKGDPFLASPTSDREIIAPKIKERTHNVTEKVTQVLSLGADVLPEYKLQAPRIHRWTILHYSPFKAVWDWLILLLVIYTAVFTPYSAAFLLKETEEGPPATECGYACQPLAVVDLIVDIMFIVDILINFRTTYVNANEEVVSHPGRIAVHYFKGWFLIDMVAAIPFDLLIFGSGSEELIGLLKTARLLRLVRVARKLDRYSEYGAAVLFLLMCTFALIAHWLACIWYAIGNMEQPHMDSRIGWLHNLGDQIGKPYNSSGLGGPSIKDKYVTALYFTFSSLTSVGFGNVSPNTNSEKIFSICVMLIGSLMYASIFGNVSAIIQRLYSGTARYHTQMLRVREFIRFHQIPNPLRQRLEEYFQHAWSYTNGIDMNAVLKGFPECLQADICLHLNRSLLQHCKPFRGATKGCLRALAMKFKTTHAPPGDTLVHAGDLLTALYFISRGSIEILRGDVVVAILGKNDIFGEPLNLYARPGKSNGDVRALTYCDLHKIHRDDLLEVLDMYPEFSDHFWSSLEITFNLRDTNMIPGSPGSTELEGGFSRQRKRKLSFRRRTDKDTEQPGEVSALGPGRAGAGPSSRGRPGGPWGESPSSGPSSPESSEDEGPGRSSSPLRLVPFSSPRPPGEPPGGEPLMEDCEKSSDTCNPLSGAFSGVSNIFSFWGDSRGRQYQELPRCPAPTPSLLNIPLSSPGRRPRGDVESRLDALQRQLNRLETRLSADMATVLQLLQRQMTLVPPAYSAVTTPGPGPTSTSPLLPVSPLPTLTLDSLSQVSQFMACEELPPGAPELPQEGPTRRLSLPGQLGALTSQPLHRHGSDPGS", "assay": "primary screen, population patch clamp on CHO cells stably expressing hERG; higher = less effect of the substance", "units": {"hERG current change (%, negative = inhibition) at 10uM": "%"}, "values": [
      {"compound": "CC(C)NC(=O)C1CCCN(c2nnc(-n3cccc3)s2)C1", "note": "(stereo not shown)", "hERG current change (%, negative = inhibition) at 10uM": -16.4},
      {"compound": "COCC(C)NC(=O)CSc1nc2ccccc2n1CCc1ccccc1", "note": "(stereo not shown)", "hERG current change (%, negative = inhibition) at 10uM": -8.53},
      {"compound": "COc1ccc(C/C(N)=N/OC(=O)c2cccc([N+](=O)[O-])c2)cc1", "hERG current change (%, negative = inhibition) at 10uM": -44.2},
      {"compound": "C/C(CC(=O)Nc1ccc([N+](=O)[O-])cc1)=N/NC(=O)C1C2CCCCC21", "note": "(stereo not shown)", "hERG current change (%, negative = inhibition) at 10uM": -21.7},
      {"compound": "O=C(/C=C/c1cn(CC(O)CN2CCOCC2)c2ccccc12)c1cccs1", "note": "(stereo not shown)", "hERG current change (%, negative = inhibition) at 10uM": -21.8},
      {"compound": "Cc1ccc(C(=O)N/C(=C/c2cccs2)C(=O)N2CCCCCC2)cc1", "hERG current change (%, negative = inhibition) at 10uM": -46},
      {"compound": "COC(=O)c1[nH]c2ccc(Br)cc2c1NC(=O)C(C)N1CCN(C2CCCCC2)CC1", "note": "(stereo not shown)", "hERG current change (%, negative = inhibition) at 10uM": -78.2},
      {"compound": "CC1(C)CC(=O)N(CC(=O)O)c2ccccc2S1(=O)=O", "hERG current change (%, negative = inhibition) at 10uM": 3.52},
      {"compound": "Cc1ccc(N2CCN(C(=O)c3cc(-c4ccc(F)cc4)[nH]c3C)CC2C)cc1", "note": "(stereo not shown)", "hERG current change (%, negative = inhibition) at 10uM": -13.3},
      {"compound": "O=C(CSc1nnnn1-c1cccc(F)c1)Nc1nc2ccccc2s1", "hERG current change (%, negative = inhibition) at 10uM": 8.36},
      {"compound": "COc1ccc2c(c1)c1c(n2C(C)=O)C(OC(C)=O)=NCC1", "hERG current change (%, negative = inhibition) at 10uM": -8.94},
      {"compound": "Cc1ccc2c(c1)c1c3n2CCN(CCC(=O)O)C3CCC1", "note": "(stereo not shown)", "hERG current change (%, negative = inhibition) at 10uM": -3.49},
      {"compound": "COc1cccc(NC(=O)C2CCCN(c3ncnc4c3nc3n4CCCCC3)C2)c1", "note": "(stereo not shown)", "hERG current change (%, negative = inhibition) at 10uM": -67.4},
      {"compound": "CCCC(C)c1nc(C(N)=O)c2[nH]c(=O)n(-c3ccc(OC)c(OC)c3)c2n1", "note": "(stereo not shown)", "hERG current change (%, negative = inhibition) at 10uM": 12.6},
      {"compound": "CCc1ccc(NC(=O)CN(c2cc(C)cc(C)c2)S(=O)(=O)c2c(C)[nH]c(=O)[nH]c2=O)cc1", "hERG current change (%, negative = inhibition) at 10uM": -33.7},
      {"compound": "Cc1ccc(C(C)C)c(OCC(=O)OCC(=O)c2c(N)n(C)c(=O)n(C)c2=O)c1", "hERG current change (%, negative = inhibition) at 10uM": 3.36},
      {"compound": "C=C1C(C(=O)N2CCN(C)CC2)C1C(=O)N1CCN(C)CC1", "note": "(stereo not shown)", "hERG current change (%, negative = inhibition) at 10uM": -2.23},
      {"compound": "Cn1c(COc2ccc(F)cc2)nc2ccccc21", "hERG current change (%, negative = inhibition) at 10uM": -0.759},
      {"compound": "CCCCn1c2c(c(=N)c3ccccc31)CCC2.I", "hERG current change (%, negative = inhibition) at 10uM": -50.3},
      {"compound": "C1=C(c2ccccc2)CCN(c2nc3ccccc3n3cnnc23)C1", "hERG current change (%, negative = inhibition) at 10uM": -8.21},
      {"compound": "COc1ccc(C(=O)C2CCN(CC(=O)NCc3ccccc3)CC2)cc1", "hERG current change (%, negative = inhibition) at 10uM": -46.3},
      {"compound": "COc1ccc(-n2c(/C=C/c3ccc(O)c(O)c3)nc3ccccc3c2=O)cc1", "hERG current change (%, negative = inhibition) at 10uM": 10.6},
      {"compound": "FC(F)(F)c1ccccc1CNCc1ccc2c(c1)OCO2", "hERG current change (%, negative = inhibition) at 10uM": 0.962},
      {"compound": "Cc1c(CC(=O)N2C[C@H]3C[C@@H](C2)c2cccc(=O)n2C3)c(=O)oc2cc3occ(C(C)(C)C)c3cc12", "hERG current change (%, negative = inhibition) at 10uM": -73.4},
      {"compound": "CC(=O)Nc1ccc(/C=N/NC(=O)CCN2CCN(c3ccccc3)CC2)cc1", "hERG current change (%, negative = inhibition) at 10uM": -2.3},
      {"compound": "O=C(NCCCN1CCCC1=O)c1ccc2c(=O)n(Cc3ccco3)c(=S)[nH]c2c1", "hERG current change (%, negative = inhibition) at 10uM": -17.8},
      {"compound": "O=[N+]([O-])c1ccccc1/C=C/CN1CCCCC1CO", "note": "(stereo not shown)", "hERG current change (%, negative = inhibition) at 10uM": 5.49},
      {"compound": "COc1ccccc1CNS(=O)(=O)c1cc(-c2cc(C)no2)ccc1C(C)C", "hERG current change (%, negative = inhibition) at 10uM": 5.07},
      {"compound": "CCOC(=O)c1[nH]c(C)c(C(=O)OCC(=O)N(CC)C2CCS(=O)(=O)C2)c1C", "note": "(stereo not shown)", "hERG current change (%, negative = inhibition) at 10uM": -8.58},
      {"compound": "COc1ccc(F)cc1C(=O)C1CCCN(Cc2cn(C)c3ccccc23)C1", "note": "(stereo not shown)", "hERG current change (%, negative = inhibition) at 10uM": -39.5},
      {"compound": "O=C(CCCCCn1c(=O)[nH]c2ccccc2c1=O)N1CCN(Cc2ccc3c(c2)OCO3)CC1", "hERG current change (%, negative = inhibition) at 10uM": -71.7},
      {"compound": "O=[N+]([O-])c1cccc(CSC2=NCCN2S(=O)(=O)c2ccccc2)c1", "hERG current change (%, negative = inhibition) at 10uM": -6.78},
      {"compound": "CCOc1ccccc1NC(=O)CSc1nnc2ccc(-c3ccncc3)nn12", "hERG current change (%, negative = inhibition) at 10uM": -54.3},
      {"compound": "Cc1cc(C)nc(SCc2nnc(SCc3ccc([N+](=O)[O-])cc3)n2Cc2ccco2)n1", "hERG current change (%, negative = inhibition) at 10uM": -80.6},
      {"compound": "Clc1cc(Br)ccc1OCCN1CCOCC1.O=C(O)C(=O)O", "hERG current change (%, negative = inhibition) at 10uM": -2.95},
      {"compound": "CCCCCCc1nnc(N)s1", "hERG current change (%, negative = inhibition) at 10uM": -0.995},
      {"compound": "CCOc1ccc(NC(=O)c2c3c(nc4ccccc24)CCC3)cc1", "hERG current change (%, negative = inhibition) at 10uM": 8.95},
      {"compound": "COc1ccc(Cl)cc1NC(=O)CN1CCN(S(=O)(=O)N2CCC(C)CC2)CC1", "hERG current change (%, negative = inhibition) at 10uM": -32.1},
      {"compound": "CCOC(=O)c1c(C)n(Cc2ccco2)c2c1cc(O)c1ccccc12", "hERG current change (%, negative = inhibition) at 10uM": 6.11},
      {"compound": "Nc1nc(CN2CCN(Cc3ccc4c(c3)OCO4)CC2)nc(Nc2ccccc2)n1", "hERG current change (%, negative = inhibition) at 10uM": -75.6},
      {"compound": "O=C(CN1C(=O)NC2(CCc3ccccc32)C1=O)c1ccc(F)cc1", "note": "(stereo not shown)", "hERG current change (%, negative = inhibition) at 10uM": -57.4},
      {"compound": "O=C(CSc1ccc(Cl)cc1)N1CCC(c2nc3ccccc3s2)CC1", "hERG current change (%, negative = inhibition) at 10uM": -59.7},
      {"compound": "Cc1cc(Br)ccc1NC(=O)c1ccco1", "hERG current change (%, negative = inhibition) at 10uM": 0.934},
      {"compound": "CCOc1ccc(OCC)c(NC(=O)CN2CCN(c3cc(C)ccc3C)CC2)c1.Cl", "hERG current change (%, negative = inhibition) at 10uM": -9.35},
      {"compound": "O=C(NCCc1ccc(Cl)cc1)C1CCCN(c2ncnc3c2nc2n3CCCCC2)C1", "note": "(stereo not shown)", "hERG current change (%, negative = inhibition) at 10uM": -57.2},
      {"compound": "CCNC(=S)NC1CC2CCCC(C1)N2Cc1ccc(C)cc1", "note": "(stereo not shown)", "hERG current change (%, negative = inhibition) at 10uM": -48.1},
      {"compound": "OCC1(CC2CCCCO2)CCN(C/C=C/c2ccccc2)CC1", "note": "(stereo not shown)", "hERG current change (%, negative = inhibition) at 10uM": -46},
      {"compound": "CCC(=O)Nc1ccc2c(c1)nc(CCN1CCCCC1)n2C", "hERG current change (%, negative = inhibition) at 10uM": 7.26},
      {"compound": "COc1ccc(N(CC(O)CN2CCOCC2)S(=O)(=O)c2ccccc2)cc1", "note": "(stereo not shown)", "hERG current change (%, negative = inhibition) at 10uM": -12.1},
      {"compound": "O=C1NC(c2ccccc2)=C(c2ccc3ccccc3n2)C(c2ccccc2)N1", "note": "(stereo not shown)", "hERG current change (%, negative = inhibition) at 10uM": 6.13},
      {"compound": "Cc1cc(C)c(OCCCNCc2ccccc2)c(Br)c1.O=C(O)C(=O)O", "hERG current change (%, negative = inhibition) at 10uM": -10.7},
      {"compound": "CCN(CC)C(=S)NC(=O)Cc1ccccc1", "hERG current change (%, negative = inhibition) at 10uM": 16.1},
      {"compound": "O=C(NCCCN1CCOCC1)c1cnn2c(-c3ccccc3)cc(-c3ccccc3)nc12", "hERG current change (%, negative = inhibition) at 10uM": -41.3},
      {"compound": "Cc1cc(C)cc(NS(=O)(=O)c2ccc(NC(=O)C3CCCCC3C(=O)O)cc2)c1", "note": "(stereo not shown)", "hERG current change (%, negative = inhibition) at 10uM": 2.18},
      {"compound": "CCCCCC(O)CCC(=O)NNC1=CC(=O)CC(C)(C)C1", "note": "(stereo not shown)", "hERG current change (%, negative = inhibition) at 10uM": 13.9},
      {"compound": "COc1ccc(C(=S)N2CCOCC2)cc1OS(=O)(=O)c1ccc(Br)cc1", "hERG current change (%, negative = inhibition) at 10uM": -70},
      {"compound": "CCn1c(NCc2ccc(OC)cc2)nc2ccccc21", "hERG current change (%, negative = inhibition) at 10uM": -21.7},
      {"compound": "COCCN(CCOC)c1nc(-c2ccccc2)nc2ccccc12", "hERG current change (%, negative = inhibition) at 10uM": -68.2},
      {"compound": "Cc1oc(-c2ccccc2Cl)nc1CN1CCCN(C(=O)c2ccco2)CC1", "hERG current change (%, negative = inhibition) at 10uM": -65.4},
      {"compound": "COc1cc(C)c(CN2CCN(CC(=O)Nc3ccccc3C(=O)NC3CC3)CC2)cc1OC", "hERG current change (%, negative = inhibition) at 10uM": -80.1},
      {"compound": "CS(=O)(=O)Oc1ccc2c(c1)O/C(=C\\C=C\\c1ccccc1)C2=O", "hERG current change (%, negative = inhibition) at 10uM": 8.05},
      {"compound": "CCN(C1CCCCC1)S(=O)(=O)c1ccc(S(=O)(=O)NCc2ccncc2)cc1", "hERG current change (%, negative = inhibition) at 10uM": -4.63},
      {"compound": "COc1ccc(C(=O)C2CCCN(C(=O)C3CCOCC3)C2)c(C)c1", "note": "(stereo not shown)", "hERG current change (%, negative = inhibition) at 10uM": 27},
      {"compound": "Cc1ccc(/C=C(\\NC(=O)c2ccccc2)C(=O)NCCN2CCOCC2)o1", "hERG current change (%, negative = inhibition) at 10uM": -3.91},
      {"compound": "O=C(NCCc1ccccc1)C1CC(=O)N(CCc2ccccc2)C1", "note": "(stereo not shown)", "hERG current change (%, negative = inhibition) at 10uM": 6.57},
      {"compound": "Cl.OCCNc1nc(-c2ccccc2)nc2ccccc12", "hERG current change (%, negative = inhibition) at 10uM": 2.57},
      {"compound": "CCCCCCN1CC(=O)N2[C@@H](Cc3c([nH]c4ccccc34)C2(C)C)C1=O", "hERG current change (%, negative = inhibition) at 10uM": 13.9}
    ]}
  ]
}
